Measured values reported in PubChem BioAssay AID1159580 (chemical genetic matrix, 2015).
Among all 5,500 compounds or so, about 2,000 (36%) were called active. About 18% were inconclusive and are not listed. Cut-off read from the data, not from the text of the source: active = normalized growth mostly below about 0.91 (no sharp cut-off); inconclusive = no clear call, values can overlap the other calls; inactive = mostly above about 0.92. The list shows a part of the results.

Assay: chemical genetic growth profiling, strain panel (AID 1159580);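 note: tested at 20 µM; growth read once vehicle control cultures reached saturation at 30 °C; 1 = growth at the plate median or of vehicle wells; lower values mean less growth of the strain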
Conditions: S. cerevisiae deletion strains, growth OD
[1] = locus YCL061C, strain MRC1, stronger effect = lower value
[2] = locus YHR030C, strain SLT2, stronger effect = lower value
[3] = locus YJL187C, strain SWE1, stronger effect = lower value

Measured: normalized growth

Cc1onc(-c2ccccc2Cl)c1C(=O)N1CCCN2C(=O)c3ccccc3C21 (centres undefined)
inactive: locus YAL013W, strain DEP1, stronger effect = lower value 1 | locus YBR229C, strain ROT2, stronger effect = lower value 0.989 | [1] 0.985 | locus YDL101C, strain DUN1, stronger effect = lower value 0.963 | locus YDR150W, strain NUM1, stronger effect = lower value 0.971 | locus YEL061C, strain CIN8, stronger effect = lower value 1.01 | locus YGR078C, strain PAC10, stronger effect = lower value 0.994 | [2] 0.942 | locus YHR087W, strain rtc3, stronger effect = lower value 0.987 | [3] 1.01 | locus YJR043C, strain POL32, stronger effect = lower value 0.968 | locus YJR075W, strain HOC1, stronger effect = lower value 1.03 | locus YKL190W, strain CNB1, stronger effect = lower value 1 | locus YLR039C, strain RIC1, stronger effect = lower value 0.995 | locus YLR058C, strain SHM2 (second series), stronger effect = lower value 0.985 | locus YLR085C, strain ARP6, stronger effect = lower value 1.01 | locus YLR262C, strain YPT6, stronger effect = lower value 0.995 | locus YML094W, strain GIM5, stronger effect = lower value 1 | locus YMR219W, strain ESC1, stronger effect = lower value 1.01 | locus YMR263W, strain SAP30, stronger effect = lower value 0.999 | locus YMR307W, strain GAS1, stronger effect = lower value 0.992 | locus YNL128W, strain TEP1, stronger effect = lower value 0.991 | locus YNL153C, strain GIM3, stronger effect = lower value 0.972 | locus YNL298W, strain CLA4 (second series), stronger effect = lower value 0.998 | locus YNL322C, strain KRE1, stronger effect = lower value 1 | locus YNR030W, strain Alg12, stronger effect = lower value 0.993 | locus YPL055C, strain LGE1, stronger effect = lower value 1.01 | locus YPL241C, strain CIN2, stronger effect = lower value 0.987 | locus YPR135W, strain CTF4, stronger effect = lower value 0.931

CCCCC(=O)O[C@]1(C(=O)CO)CCC2C3CCC4=CC(=O)CC[C@]4(C)C3[C@@H](O)C[C@@]21C (some centres undefined)
inactive: locus YAL021C, strain ccr4, stronger effect = lower value 0.974 | locus YAL026C, strain drs2, stronger effect = lower value 0.982 | locus YAL030W, strain snc1, stronger effect = lower value 0.976 | locus YBL061C, strain skt5, stronger effect = lower value 0.988 | locus YBR009C, strain hhf1, stronger effect = lower value 0.985 | locus YBR023C, strain chs3, stronger effect = lower value 0.987 | locus YBR171W, strain sec66, stronger effect = lower value 0.976 | locus YBR231C, strain swc5, stronger effect = lower value 0.979 | locus YBR279W, strain paf1, stronger effect = lower value 0.989 | locus YCL011C, strain gbp2, stronger effect = lower value 0.963 | locus YCL016C, strain dcc1, stronger effect = lower value 0.981 | [1] 0.983 | locus YCL069W, strain vba3, stronger effect = lower value 0.985 | locus YCR088W, strain abp1, stronger effect = lower value 0.991 | locus YDL005C, strain med2, stronger effect = lower value 0.979 | locus YDL040C, strain nat1, stronger effect = lower value 0.981 | locus YDR001C, strain nth1, stronger effect = lower value 0.987 | locus YDR069C, strain doa4, stronger effect = lower value 0.973 | locus YDR137W, strain rgp1, stronger effect = lower value 0.939 | locus YDR159W, strain sac3, stronger effect = lower value 0.97 | locus YDR195W, strain ref2 0.933 | locus YDR297W, strain sur2, stronger effect = lower value 0.981 | locus YDR334W, strain swr1, stronger effect = lower value 0.947 | locus YDR335W, strain msn5, stronger effect = lower value 0.975 | locus YDR392W, strain spt3, stronger effect = lower value 0.968 | locus YEL003W, strain gim4, stronger effect = lower value 0.997 | locus YEL037C, strain rad23, stronger effect = lower value 0.97 | locus YEL061C, strain CIN8 (second series), stronger effect = lower value 0.98 | locus YER015W, strain faa2, stronger effect = lower value 0.972 | locus YER016W, strain bim1, stronger effect = lower value 0.974 | locus YER111C, strain swi4, stronger effect = lower value 0.981 | locus YER155C, strain BEM2 (second series), stronger effect = lower value 0.981 | locus YFR010W, strain ubp6, stronger effect = lower value 0.957 | locus YGL167C, strain pmr1, stronger effect = lower value 0.976 | locus YGL173C, strain kem1, stronger effect = lower value 0.964 | locus YGL227W, strain vid30, stronger effect = lower value 0.984 | locus YGL240W, strain doc1, stronger effect = lower value 0.973 | locus YGL253W, strain hxk2, stronger effect = lower value 0.976 | locus YHR013C, strain ard1, stronger effect = lower value 0.972 | locus YHR027C, strain rpn1, stronger effect = lower value 0.974 | [2] 0.987 | locus YHR079C, strain IRE1, stronger effect = lower value 0.994 | locus YHR142W, strain chs7, stronger effect = lower value 0.941 | locus YJL092W, strain hpr5, stronger effect = lower value 0.984 | locus YJL095W, strain BCK1 (second series), stronger effect = lower value 0.976 | locus YJL095W, strain BCK1, stronger effect = lower value 0.998 | locus YJL115W, strain asf1, stronger effect = lower value 0.952 | locus YJL129C, strain trk1, stronger effect = lower value 0.954 | locus YJL154C, strain vps35, stronger effect = lower value 0.982 | locus YJL164C, strain tpk1, stronger effect = lower value 0.984 | locus YJL166W, strain qcr8, stronger effect = lower value 0.985 | [3] 0.992 | locus YJR066W, strain TOR1, stronger effect = lower value 0.943 | locus YKL160W, strain elf1, stronger effect = lower value 0.983 | locus YKR026C, strain gcn3, stronger effect = lower value 0.969 | locus YKR091W, strain srl3, stronger effect = lower value 0.98 | locus YLL001W, strain dnm1, stronger effect = lower value 0.96 | locus YLL026W, stronger effect = lower value 0.975 | locus YLL041C, strain sdh2, stronger effect = lower value 0.979 | locus YLR027C, strain aat2, stronger effect = lower value 0.978 | locus YLR113W, strain HOG1, stronger effect = lower value 0.986 | locus YLR221C, strain rsa3, stronger effect = lower value 0.988 | locus YLR258W, strain gsy2, stronger effect = lower value 0.989 | locus YLR262C, strain YPT6 (second series), stronger effect = lower value 0.966 | locus YLR320W, strain mms22, stronger effect = lower value 0.977 | locus YLR342W, strain FKS1, stronger effect = lower value 0.981 | locus YLR357W, strain rsc2, stronger effect = lower value 0.971 | locus YLR370C, strain arc18, stronger effect = lower value 0.981 | locus YLR384C, strain iki3, stronger effect = lower value 0.979 | locus YML120C, strain ndi1, stronger effect = lower value 0.973 | locus YMR058W, strain fet3, stronger effect = lower value 0.974 | locus YMR125W, strain sto1, stronger effect = lower value 0.961 | locus YMR129W, stronger effect = lower value 0.979 | locus YMR205C, strain PFK2, stronger effect = lower value 0.997 | locus YMR231W, strain pep5, stronger effect = lower value 0.98 | locus YNL071W, strain lat1, stronger effect = lower value 0.979 | locus YNL183C, strain NPR1, stronger effect = lower value 0.942 | locus YNL209W, strain ssb2, stronger effect = lower value 0.98 | locus YNL248C, strain rpa49, stronger effect = lower value 0.946 | locus YNL322C, strain KRE1 (second series), stronger effect = lower value 0.959 | locus YNR049C, strain mso1, stronger effect = lower value 0.98 | locus YOR001W, strain rrp6, stronger effect = lower value 0.98 | locus YOR070C, strain gyp1, stronger effect = lower value 0.994 | locus YOR080W, strain dia2, stronger effect = lower value 0.975 | locus YOR083W, strain WHI5, stronger effect = lower value 0.98 | locus YOR106W, strain vam3, stronger effect = lower value 0.977 | locus YOR231W, strain MKK1, stronger effect = lower value 0.976 | locus YOR265W, strain rbl2, stronger effect = lower value 0.977 | locus YOR270C, strain vph1, stronger effect = lower value 0.869 | locus YOR290C, strain snf2, stronger effect = lower value 0.991 | locus YPL051W, strain arl3, stronger effect = lower value 1 | locus YPL078C, strain atp4, stronger effect = lower value 0.971 | locus YPL106C, strain sse1, stronger effect = lower value 0.957 | locus YPL240C, strain hsp82, stronger effect = lower value 0.972 | locus YPL256C, strain CLN2, stronger effect = lower value 0.972
